Each structure is given as a SMILES string.

The experiment deals with HCI01 (cells of a triple-negative basal-like breast cancer xenograft). Description: cell viability of combination (% of vehicle); higher = less cytotoxic. The note with it: 1 µM; 72 h; partner dose: 10 nM. How it is done: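 PDX cells were treated for 72 h with each drug at 1 µM plus carfilzomib (10 nM; 100 nM for WHIM2). Luciferase viability is expressed as percent of vehicle.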
As for `C#Cc1cccc(Nc2ncnc3cc(OCCOC)c(OCCOC)cc23)c1` [Erlotinib] + CC(C)C[C@H](NC(=O)[C@H](CCc1ccccc1)NC(=O)CN1CCOCC1)C(=O)N[C@@H](Cc1ccccc1)C(=O)N[C@@H](CC(C)C)C(=O)[C@@]1(C)CO1 [Carfilzomib], the “cell viability of combination” value was 66.8.
With `CC(NCCCc1cccc(C(F)(F)F)c1)c1cccc2ccccc12` (centres undefined) [Cinacalcet] + CC(C)C[C@H](NC(=O)[C@H](CCc1ccccc1)NC(=O)CN1CCOCC1)C(=O)N[C@@H](Cc1ccccc1)C(=O)N[C@@H](CC(C)C)C(=O)[C@@]1(C)CO1 [Carfilzomib] the figure was 82.4; with `Clc1ccc(C(Cn2ccnc2)OCc2ccsc2Cl)c(Cl)c1` (centres undefined) [Tioconazole] + CC(C)C[C@H](NC(=O)[C@H](CCc1ccccc1)NC(=O)CN1CCOCC1)C(=O)N[C@@H](Cc1ccccc1)C(=O)N[C@@H](CC(C)C)C(=O)[C@@]1(C)CO1 [Carfilzomib], 88.4.
In the case of `CNC(=O)c1cc(Oc2ccc(NC(=O)Nc3ccc(Cl)c(C(F)(F)F)c3)c(F)c2)ccn1.Cl` [Regorafenib hydrochloride] + CC(C)C[C@H](NC(=O)[C@H](CCc1ccccc1)NC(=O)CN1CCOCC1)C(=O)N[C@@H](Cc1ccccc1)C(=O)N[C@@H](CC(C)C)C(=O)[C@@]1(C)CO1 [Carfilzomib], the “cell viability of combination” value turned out to be 77.7.
With `CNC(=O)c1cc(Oc2ccc(NC(=O)Nc3ccc(Cl)c(C(F)(F)F)c3)c(F)c2)ccn1` [Regorafenib] + CC(C)C[C@H](NC(=O)[C@H](CCc1ccccc1)NC(=O)CN1CCOCC1)C(=O)N[C@@H](Cc1ccccc1)C(=O)N[C@@H](CC(C)C)C(=O)[C@@]1(C)CO1 [Carfilzomib] the figure was 74.6; with `CCOC(=O)C1=C(COCCN)NC(C)=C(C(=O)OC)C1c1ccccc1Cl` (centres undefined) [Amlodipine] + CC(C)C[C@H](NC(=O)[C@H](CCc1ccccc1)NC(=O)CN1CCOCC1)C(=O)N[C@@H](Cc1ccccc1)C(=O)N[C@@H](CC(C)C)C(=O)[C@@]1(C)CO1 [Carfilzomib], 113; with `Cl.Cl.Fc1ccc(C(c2ccc(F)cc2)N2CCN(CC=Cc3ccccc3)CC2)cc1` [Flunarizine 2HCl] + CC(C)C[C@H](NC(=O)[C@H](CCc1ccccc1)NC(=O)CN1CCOCC1)C(=O)N[C@@H](Cc1ccccc1)C(=O)N[C@@H](CC(C)C)C(=O)[C@@]1(C)CO1 [Carfilzomib], 103.
On to `COc1cccc2c1C(=O)c1c(O)c3c(c(O)c1C2=O)CC(O)(C(=O)CO)CC3OC1CC(N)C(O)C(C)O1.Cl` (centres undefined) [Epirubicin HCl] + CC(C)C[C@H](NC(=O)[C@H](CCc1ccccc1)NC(=O)CN1CCOCC1)C(=O)N[C@@H](Cc1ccccc1)C(=O)N[C@@H](CC(C)C)C(=O)[C@@]1(C)CO1 [Carfilzomib], for which the “cell viability of combination” value stood at 73.9.
As for `C[C@H]1O[C@@H](O[C@H]2[C@@H](O)C[C@H](O[C@H]3[C@@H](O)C[C@H](O[C@H]4CC[C@@]5(C)[C@H](CC[C@@H]6[C@@H]5C[C@@H](O)[C@]5(C)[C@@H](C7=CC(=O)OC7)CC[C@]65O)C4)O[C@@H]3C)O[C@@H]2C)C[C@H](O)[C@@H]1O` [Digoxin] + CC(C)C[C@H](NC(=O)[C@H](CCc1ccccc1)NC(=O)CN1CCOCC1)C(=O)N[C@@H](Cc1ccccc1)C(=O)N[C@@H](CC(C)C)C(=O)[C@@]1(C)CO1 [Carfilzomib], the “cell viability of combination” value was 40.7.
For the compound `COc1cc(Nc2c(C#N)cnc3cc(OCCCN4CCN(C)CC4)c(OC)cc23)c(Cl)cc1Cl` [Bosutinib (SKI-606)] + CC(C)C[C@H](NC(=O)[C@H](CCc1ccccc1)NC(=O)CN1CCOCC1)C(=O)N[C@@H](Cc1ccccc1)C(=O)N[C@@H](CC(C)C)C(=O)[C@@]1(C)CO1 [Carfilzomib], the “cell viability of combination” value was found to be 70.1.
`CCOc1cc2ncc(C#N)c(Nc3ccc(F)c(Cl)c3)c2cc1NC(=O)C=CCN(C)C` [Pelitinib (EKB-569)] + CC(C)C[C@H](NC(=O)[C@H](CCc1ccccc1)NC(=O)CN1CCOCC1)C(=O)N[C@@H](Cc1ccccc1)C(=O)N[C@@H](CC(C)C)C(=O)[C@@]1(C)CO1 [Carfilzomib]: the “cell viability of combination” value stood at 140.
On to `Cc1ccc(NC(=O)c2ccc(CN3CCN(C)CC3)cc2)cc1Nc1nc(-c2cccnc2)cs1` [Masitinib (AB1010)] + CC(C)C[C@H](NC(=O)[C@H](CCc1ccccc1)NC(=O)CN1CCOCC1)C(=O)N[C@@H](Cc1ccccc1)C(=O)N[C@@H](CC(C)C)C(=O)[C@@]1(C)CO1 [Carfilzomib], for which the “cell viability of combination” value is 86.3.
Then `Clc1ccc(C(Cn2ccnc2)OCc2ccc(Sc3ccccc3)cc2)c(Cl)c1.O=[N+]([O-])O` (centres undefined) [Fenticonazole Nitrate] + CC(C)C[C@H](NC(=O)[C@H](CCc1ccccc1)NC(=O)CN1CCOCC1)C(=O)N[C@@H](Cc1ccccc1)C(=O)N[C@@H](CC(C)C)C(=O)[C@@]1(C)CO1 [Carfilzomib], with 83.9; and `CC[C@H](C)[C@H]1O[C@]2(CC[C@@H]1C)C[C@@H]1C[C@@H](C/C=C(\C)[C@@H](O[C@H]3C[C@H](OC)[C@@H](O[C@H]4C[C@H](OC)[C@@H](O)[C@H](C)O4)[C@H](C)O3)[C@@H](C)/C=C/C=C3\CO[C@@H]4[C@H](O)C(C)=C[C@@H](C(=O)O1)[C@]34O)O2` [Ivermectin] + CC(C)C[C@H](NC(=O)[C@H](CCc1ccccc1)NC(=O)CN1CCOCC1)C(=O)N[C@@H](Cc1ccccc1)C(=O)N[C@@H](CC(C)C)C(=O)[C@@]1(C)CO1 [Carfilzomib], with 92.6; and `CC(C)(C)c1ccc(C(O)CCCN2CCC(C(O)(c3ccccc3)c3ccccc3)CC2)cc1` (centres undefined) [Terfenadine] + CC(C)C[C@H](NC(=O)[C@H](CCc1ccccc1)NC(=O)CN1CCOCC1)C(=O)N[C@@H](Cc1ccccc1)C(=O)N[C@@H](CC(C)C)C(=O)[C@@]1(C)CO1 [Carfilzomib], with 77.1.
As for `CN1CCCC1CCOC(C)(c1ccccc1)c1ccc(Cl)cc1.O=C(O)C=CC(=O)O` (centres undefined) [Clemastine Fumarate] + CC(C)C[C@H](NC(=O)[C@H](CCc1ccccc1)NC(=O)CN1CCOCC1)C(=O)N[C@@H](Cc1ccccc1)C(=O)N[C@@H](CC(C)C)C(=O)[C@@]1(C)CO1 [Carfilzomib], the “cell viability of combination” value stood at 77.2.
With `Clc1ccc(CSC(Cn2ccnc2)c2ccc(Cl)cc2Cl)cc1.O=[N+]([O-])O` (centres undefined) [Sulconazole Nitrate] + CC(C)C[C@H](NC(=O)[C@H](CCc1ccccc1)NC(=O)CN1CCOCC1)C(=O)N[C@@H](Cc1ccccc1)C(=O)N[C@@H](CC(C)C)C(=O)[C@@]1(C)CO1 [Carfilzomib] the figure was 93.5.
With `CC(C)C[C@H](NC(=O)[C@H](Cc1ccccc1)NC(=O)c1cnccn1)B(O)O` [Bortezomib] + CC(C)C[C@H](NC(=O)[C@H](CCc1ccccc1)NC(=O)CN1CCOCC1)C(=O)N[C@@H](Cc1ccccc1)C(=O)N[C@@H](CC(C)C)C(=O)[C@@]1(C)CO1 [Carfilzomib] the figure was 28.8; with `CS(=O)(=O)CCNCc1ccc(-c2ccc3ncnc(Nc4ccc(OCc5cccc(F)c5)c(Cl)c4)c3c2)o1.Cc1ccc(S(=O)(=O)O)cc1.Cc1ccc(S(=O)(=O)O)cc1` [Lapatinib Ditosylate] + CC(C)C[C@H](NC(=O)[C@H](CCc1ccccc1)NC(=O)CN1CCOCC1)C(=O)N[C@@H](Cc1ccccc1)C(=O)N[C@@H](CC(C)C)C(=O)[C@@]1(C)CO1 [Carfilzomib], 69.5.
Turning to `Br.Cc1ccc(Sc2ccccc2N2CCNCC2)c(C)c1` + CC(C)C[C@H](NC(=O)[C@H](CCc1ccccc1)NC(=O)CN1CCOCC1)C(=O)N[C@@H](Cc1ccccc1)C(=O)N[C@@H](CC(C)C)C(=O)[C@@]1(C)CO1 [Carfilzomib], the “cell viability of combination” value worked out at 98.3.
With `CN(C)CC=CC(=O)Nc1cc2c(Nc3ccc(F)c(Cl)c3)ncnc2cc1OC1CCOC1` (centres undefined) [Afatinib (BIBW2992)] + CC(C)C[C@H](NC(=O)[C@H](CCc1ccccc1)NC(=O)CN1CCOCC1)C(=O)N[C@@H](Cc1ccccc1)C(=O)N[C@@H](CC(C)C)C(=O)[C@@]1(C)CO1 [Carfilzomib] the figure was 63.1; with `CNCCC(Oc1cccc2ccccc12)c1cccs1.Cl` (centres undefined) [Duloxetine HCl] + CC(C)C[C@H](NC(=O)[C@H](CCc1ccccc1)NC(=O)CN1CCOCC1)C(=O)N[C@@H](Cc1ccccc1)C(=O)N[C@@H](CC(C)C)C(=O)[C@@]1(C)CO1 [Carfilzomib], 81.6; with `COC(=O)C12CCC(C)(C)CC1C1C(=O)C=C3C4(C)C=C(C#N)C(=O)C(C)(C)C4CCC3(C)C1(C)CC2` (centres undefined) [Bardoxolone methyl] + CC(C)C[C@H](NC(=O)[C@H](CCc1ccccc1)NC(=O)CN1CCOCC1)C(=O)N[C@@H](Cc1ccccc1)C(=O)N[C@@H](CC(C)C)C(=O)[C@@]1(C)CO1 [Carfilzomib], 158.
Turning to `CC(C)N=c1cc2n(-c3ccc(Cl)cc3)c3ccccc3nc-2cc1Nc1ccc(Cl)cc1` [Clofazimine] + CC(C)C[C@H](NC(=O)[C@H](CCc1ccccc1)NC(=O)CN1CCOCC1)C(=O)N[C@@H](Cc1ccccc1)C(=O)N[C@@H](CC(C)C)C(=O)[C@@]1(C)CO1 [Carfilzomib], the “cell viability of combination” value turned out to be 71.9.

(Values after the supplement of paper PMC6992640.)
